From the supplement of paper PMC11482750
± gives the standard deviation of the averaged measurements.

compound: CCC1CCC(=O)O1 [γ-hexalactone]; test: control-subtracted net OSN firing rate; higher = stronger neuronal activation; conditions: odorant dilution (vol/vol): 1/100
Procedure: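 Single sensillum recordings from olfactory sensory neurons. The neurons sit in the maxillary palp or antennal sensilla of D. melanogaster (wild type, mutants, or at1 empty-neuron lines expressing Or42a homologs or the A181D S307P mutant) and of four Scaptomyza species. Each odorant was given as a 1 s pulse from 20 µl loaded on filter paper at 1:100 vol/vol, diluted in mineral oil (γ-hexalactone in DMSO). Spikes were counted in a 0.5 s window starting 0.2 s after onset, background was subtracted, the count was doubled, and the mean solvent-control response was subtracted.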

Row | Target | control-subtracted net OSN firing rate
1 | Canton-S pb1b | -7.71 ± 12 spikes/s
2 | Canton-S pb3b | -2 ± 8.5 spikes/s
3 | Canton-S at4b | -2 ± 13 spikes/s
4 | Canton-S ab5a | 6.2 ± 8.2 spikes/s
5 | Canton-S at1 | -2 ± 5.5 spikes/s
6 | Canton-S ab1c | 1.5 ± 4.2 spikes/s
7 | Canton-S ai2b | 10 ± 6.9 spikes/s
8 | Or67dGal4, UAS-Sfla Or42a4/+ at1 | 3.43 ± 6.4 spikes/s
